From PubChem BioAssay (NCATS)
Results filed as inconclusive are left out. Activity calls are given as the source filed them. Unless noted, calls follow the shape of the dose curve; as a rule, active = well fitted curve in the direction sought with a large enough effect; inconclusive = small, poorly fitted or top-dose-only effect, or another doubt; inactive = no such curve, though single readings can be large; an effect the other way counts as inactive or inconclusive.

Assays:
[1] = Cell Viability - BJ (AID 421; calls by dose curve;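 also: potency is read from the fitted curve at half-maximal effect; cells exposed to compound for 40 hours at 37 °C before readout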); settings: BJ fibroblast viability, qHTS
Method in brief: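 Luminescent ATP signal (CellTiter-Glo, 20 min at room temperature) served as the read-out of viable BJ cells after 40 hours of compound treatment. Responses were scaled between DMSO and 100 uM tamoxifen, and AC50 values were obtained by Hill modeling.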

[2] = Cell Viability - Jurkat (AID 426;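 active = dose-dependent loss of cell ATP signal giving a full or clear fitted curve, ranked by lower potency value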;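 also: potency is read from the fitted curve at half-maximal effect; cells exposed to compound for 40 hours at 37 °C before ATP read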); settings: qHTS
Method in brief: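 Luminescent ATP read-out (CellTiter-Glo, 20 min at room temperature) after 40 hr compound exposure at 37 °C of Jurkat E6-1 cells, 5000/well. Decreased ATP taken as cytotoxicity; AC50 from standard Hill equation.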

[3] = Cell Viability - Hek293 (AID 427;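 active = compounds whose dose-response curve shows a full or clear partial loss of cell viability, called from curve shape rather than a numeric limit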;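 also: potency is read from the fitted curve at half-maximal effect; cells exposed to compound for 40 hours at 37 °C before reading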); settings: qHTS
Method in brief: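 Luminescent ATP read-out (CellTiter-Glo, 20 min RT) after 40 hr compound exposure at 37 °C in complete medium. Signal normalized to DMSO (basal) and 100 uM tamoxifen (100% inhibition); concentration-response fitted with the standard Hill equation to give AC50.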

[4] = Cell Viability - MRC5 (AID 434; calls by dose curve;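 also: potency is read from the fitted curve at half-maximal effect; cells exposed to compound for 40 hours at 37 °C; potency reflects cytotoxicity seen as loss of intracellular ATP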); settings: MRC5 lung fibroblast viability, qHTS
Method in brief: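 AC50 values come from Hill-equation fits of intracellular ATP loss, measured by CellTiter-Glo luminescence. Normal lung fibroblasts (MRC5) had 40 hr compound treatment at 37 C, normalized between DMSO and 100 uM tamoxifen.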

[5] = Cell Viability - SK-N-SH (AID 435; calls by dose curve; also: potency is read from the fitted curve at half-maximal effect); settings: SK-N-SH neuroblastoma cell viability qHTS
Method in brief: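 Human neuroblastoma line, 40 h exposure at 37 °C, ATP quantified via luciferase luminescence; DMSO and 100 uM tamoxifen define 0 and 100% inhibition for AC50 fitting.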

[6] = Cell Viability - N2a (AID 540); settings: N2a mouse neuroblastoma cell viability; activity change, negative = cytotoxicity: at 92.2 µM (top of the series);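 also: plate controls were DMSO alone for no effect and tamoxifen control for full effect; nearly all actives have a fitted effect of over 45% in size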
Method in brief: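 N2a mouse neuroblastoma, 1500 cells/well, 5 hr settle; compound 40 hr, 37 °C; CellTiter-Glo 20 min RT; luminescence; Hill-fit AC50.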

[7] = Cell Viability - H-4-II-E (AID 543); also: % is scaled to controls: 0 for no effect and ±100 for the full control effect; nearly all actives have a fitted effect of over 35% in size
Method in brief: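 qHTS, rat hepatoma H-4-II-E, 1500 cells/well; 40 hr compound exposure, 37 °C; CellTiter-Glo ATP luminescence after 20 min RT; AC50 by standard Hill fit.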

[8] = Cell Viability - SH-SY5Y (AID 544); also: nearly all actives have a fitted effect of over 55% in size
Method in brief: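 SH-SY5Y, 1500 cells/well, 5 hr pre-incubation 37 °C; cpd 40 hr 37 °C; CellTiter-Glo 20 min RT; luminescence (ATP) read. qHTS concentration-response, Hill fit → AC50. Tamoxifen, doxorubicin as positive controls.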

[9] = Cell Viability - Mesenchymal (AID 546); settings: mesenchymal cells viability, qHTS; activity change, negative = cytotoxicity: at 91.7 µM (top of the series);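 also: cells exposed to compound for 40 hours before reading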
Method in brief: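 CellTiter-Glo luminescence (intracellular ATP, 20 min room temperature) after 40 hr compound exposure at 37 °C of 1000 glomerulus-derived human kidney mesenchymal cells/well; AC50 values obtained by fitting qHTS concentration-response data to the Hill equation.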

[10] = Cellular Toxicity (caspase-3) Jurkat (AID 655); settings: Jurkat caspase-3 activation, luminescence, DMSO = 0%, tamoxifen = 100%; at 92.2 µM (top of the series);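 also: cells exposed to compound for 16 h at 37 °C before reading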
Method in brief: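 qHTS in human Jurkat T-cell leukemia line: 16 hr compound treatment at 37 °C, caspase-3/7 activity measured by Caspase-Glo luminescence. AC50 derived from Hill equation.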

[11] = Cellular Toxicity (caspase-3) HUV-EC-C (AID 656)
Method in brief: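 Concentration-dependent caspase 3/7 induction was assessed in HUV-EC-C cells exposed for 16 hours. Data scaled between DMSO and tamoxifen (100 uM) controls.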

[12] = Cellular Toxicity (caspase-3) SHSY5Y (AID 657);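 also: cells exposed to compound for 16 hours at 37 °C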
Method in brief: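 Readout: caspase-cleaved peptide-aminoluciferin substrate driving luciferase light in SH-SY5Y neuroblastoma cells after 16 h treatment. Response normalized to DMSO and 10 uM staurosporine controls.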

[13] = Cellular Toxicity (caspase-3) BJ (AID 658);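 also: 0% = DMSO basal and 100% = 10 µM staurosporine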
Method in brief: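 Caspase-Glo 3/7 luminescence, read 1 hr after reagent at room temperature, in normal BJ fibroblasts exposed 16 hours at 37 °C. AC50 values from Hill-equation concentration-response, scaled between DMSO basal and 10 uM staurosporine as 100%.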

[14] = Cellular Toxicity (caspase-3) MRC-5 (AID 659);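 also: 0% = DMSO basal and 100% = 10 µM staurosporine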
Method in brief: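 Luminescent Caspase-Glo 3/7 read-out (1 h, room temperature) after a 16 h, 37 °C compound exposure of MRC-5 lung fibroblasts at 1500 cells/well. Concentration-response AC50 from Hill equation; 0% DMSO, 100% 10 uM staurosporine.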

[15] = Cellular Toxicity (caspase-3) Mesangial (AID 660);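 also: combined caspase 3 and 7 activity read by Caspase-Glo luminescence; cells exposed to compound for 16 h before the caspase read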
Method in brief: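 Luminescent Caspase-Glo 3/7 readout (aminoluciferin substrate cleavage, 20 min RT) after 16 h compound exposure at 37 °C of normal human mesangial cells. Signal increase normalized between DMSO basal and 100 uM tamoxifen; Hill-equation AC50.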

[16] = Cellular Toxicity (caspase-3) H-4-II-E (AID 663); settings: Potency: caspase-3 activation;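 also: cells exposed to compound for 16 hr before readout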
Method in brief: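 Caspase 3/7 activation measured by luminescent aminoluciferin substrate cleavage after 16 hr compound treatment of H-4-II-E cells in complete medium. Increase normalized between DMSO (basal) and 100 uM tamoxifen (100%); Hill-equation AC50 from concentration-response.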

[17] = Cellular Toxicity (caspase-3) Hek293 (AID 664);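 also: cells exposed to compound for 16 h at 37 °C before readout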
Method in brief: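 Luminescent Caspase-Glo 3/7 readout (aminoluciferin release) in HEK293 cells after 16 h compound treatment, 37 °C. Normalization: DMSO = basal, 100 uM tamoxifen = 100% stimulation. Concentration-response fitted with standard Hill equation for AC50.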

[18] = Cellular Toxicity (caspase-3) N2a (AID 665);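 also: compound exposure lasted 16 h at 37 °C before readout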
Method in brief: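 Luminescent Caspase-Glo 3/7 readout in N2a mouse neuroblastoma cells after 16 h compound exposure at 37 °C. Signal scaled to DMSO (basal) and 10 uM staurosporine (100%). Concentration-response fitted with Hill equation for AC50.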

[19] = Cellular Toxicity (caspase-3) NIH 3T3 (AID 666);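 also: 0% = DMSO basal and 100% = 100 µM tamoxifen stimulation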
Method in brief: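 NIH 3T3, 1000 cells/well, 5 hr settle then 16 hr compound at 37°C; Caspase-Glo 3/7, 20 min RT, luminescence. DMSO = basal, 100 uM tamoxifen = 100%. Hill-equation AC50, qHTS.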

[20] = Cellular Toxicity (caspase-3) Renal Proximal Tubule (AID 667);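 also: cells exposed to compound for 16 hours at 37 °C before detection; 0% = DMSO basal and 100% = 10 µM staurosporine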
Method in brief: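 Caspase-Glo 3/7 read-out, rat primary kidney proximal tubule cells. Compound exposure 16 h, 37 °C; detection after 1 h at RT. Activity scaled to DMSO and 10 uM staurosporine.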

[21] = Cell Viability - LYMP2-001 (AID 921);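 also: cells exposed to compound for 24 h at 37 °C; 0% = DMSO only and full inhibition = tetraoctylammonium bromide control wells; nearly all actives have a fitted effect of over 70% in size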
Method in brief: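 A lymphoblastoid cell line of human origin was treated with library compounds across a concentration series for 24 hours, and viable cell number was estimated from ATP-driven luciferase light output. Hill modeling gave AC50.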

[22] = MultiTox-Fluor Cytotoxicity Assay - LYMP1-001 - Dead Cells (AID 946);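 also: 0% = DMSO and 100% = tetraoctylammonium bromide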
Method in brief: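 AC50 from Hill fit of concentration-response; data normalized to DMSO (basal) and 15 uM tetraoctylammonium bromide (100%). LYMP1-001 lymphoblastoid cells, 2500/well, 16 hr compound at 37 C; dead-cell protease fluorescence, Ex/Em 485/520.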

[23] = MultiTox-Fluor Cytotoxicity Assay - LYMP1-001 - Live Cells (AID 947);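 also: 0% = DMSO only and full inhibition = tetraoctylammonium bromide control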
[24] = Cell Viability - LYMP1-002 - Assay at 16 hr (AID 948);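 also: 0% = DMSO alone and full effect = 92 µM tetraoctylammonium bromide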
Method in brief: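 In this qHTS, lymphoblastoid LYMP1-002 cells (human) receive compounds for 16 hr at 37 C. Viability is taken from CellTiter-Glo ATP luminescence, and AC50 derives from standard Hill fits.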

[25] = MultiTox-Fluor Cytotoxicity Assay - LYMP1-002 - Live Cells (AID 955); also: % is scaled to controls: 0 for no effect and ±100 for the full control effect
Method in brief: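 LYMP1-002 lymphoblastoid cells; 2500 cells/well; 16 hr compound exposure, 37 C; MultiTox-Fluor reagent 60 min RT; live-cell fluorescence Ex/Em=405/510; qHTS concentration-response, Hill-equation AC50; tetraoctylammonium bromide positive control.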

[26] = MultiTox-Fluor Cytotoxicity Assay - LYMP1-003 - Dead Cells (AID 961);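 also: 0% = DMSO and 100% = tetraoctylammonium bromide; nearly all actives have a fitted effect of over 70% in size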
Method in brief: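 Human lymphoblastoid LYMP1-003 cells (2500/well) were treated with compounds for 16 hr at 37 C in complete medium. Dead-cell protease release was read by bis-AAF-R110 fluorescence (Ex/Em 485/520). AC50 came from Hill fits, normalized to DMSO and 15 uM tetraoctylammonium bromide.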

[27] = MultiTox-Fluor Cytotoxicity Assay - LYMP1-003 - Live Cells (AID 962);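 also: cells exposed to compound for 16 hours at 37 °C; 0% = DMSO only and full loss = 92 µM tetraoctylammonium bromide; cytotoxic hits lower the live-cell protease signal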
Method in brief: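 Readout: live-cell fluorescence (Ex/Em=405/510) from GF-AFC cleavage after 60 min MultiTox-Fluor reagent at room temperature. Lymphoblastoid LYMP1-003 cells, 16 hr compound treatment, 37 C. Concentration-response fitted to standard Hill equation for AC50.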

[28] = Cell Viability - LYMP1-003 - Assay at 24 hr (AID 963);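 also: plate controls were DMSO only for no effect and tetraoctylammonium bromide positive control for full effect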
Method in brief: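 CellTiter-Glo luminescence (intracellular ATP) read after 24 hr, 37 C compound exposure of 2500 LYMP1-003 human lymphoblastoid cells/well in complete medium; qHTS concentration series; AC50 via standard Hill equation.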

[29] = Cell Viability - LYMP1-003 - Assay at 40 hr (AID 964); also: % is scaled to controls: 0 for no effect and ±100 for the full control effect; nearly all actives have a fitted effect of over 60% in size
Method in brief: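 LYMP1-003 lymphoblastoid cells, 2500/well; 5 hr preincubation, 40 hr compound exposure, 37 C; CellTiter-Glo 30 min RT; luminescence; Hill-fit AC50. Positive control tetraoctylammonium bromide.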

[30] = Cell Viability - LYMP2-003 (AID 965);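 also: cells exposed to compounds for 24 h before reading; 0% = DMSO only and full effect = 92 µM tetraoctylammonium bromide; nearly all actives have a fitted effect of over 50% in size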
Method in brief: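 qHTS, human lymphoblastoid line, 2500 cells/well, complete medium. 24 h drug, 37 C. ATP-based luminescent readout; Hill-fit AC50.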

CC12CCC(CC1=O)C2(C)C (stereo not given)
inactive: Potency [1] > 92 µM | Potency [2] > 92 µM | Potency [3] > 92 µM | Potency [4] > 92 µM | Potency [5] > 92 µM | activity change, negative = cytotoxicity [6] -9.82% | Potency [7] | Potency [8] | activity change, negative = cytotoxicity [9] -11.1% | caspase-3 activation [10] -3.1% | outcome [11] | outcome [12] | outcome [13] | outcome [14] | outcome [15] | Potency [16] | outcome [17] | outcome [18] | outcome [19] | outcome [20] | Potency [21] | Potency [22] | Potency [23] | Potency [24] | Potency [25] | Potency [26] | Potency [27] | Potency [28] | Potency [29] | Potency [30]
